A short description of assay [1]: Quantitative highthroughput screen to assess conditional lethalithy of NOMO1 cells grown in RPMI1640 with untreated serum (RPMI+s) (AID 1963876). Further: nearly all actives have a fitted effect of over 35% in size. Further: potency means the concentration at half of the fitted maximal effect.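 On viability: 100% = DMSO wells and 0% = empty wells without cells.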 In a few lines: (§1)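 Each medium arm—HPLM with 10% dialyzed FBS, or RPMI1640 with 5 mM glucose and 10% untreated or dialyzed FBS—was screened against an 11-point, 3-fold compound titration for 48 h at 37 °C, with CellTiter-Glo luminescence as endpoint.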

Assay [2] is described as follows: Quantitative highthroughput screen to assess conditional lethalithy of NOMO1 cells grown in RPMI1640 with dialyzed fetal bovine serum (RPMI+ds) (AID 1963877). Further: nearly all actives have a fitted effect of over 30% in size. Further: potency means the concentration at half of the fitted maximal effect.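 On viability: series mostly up to about 46 µM; 100% = DMSO control wells and 0% = empty wells.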 Put shortly: as §1
A short description of assay [3]: Quantitative highthroughput screen to assess conditional lethalithy of P12 Ichikawa cells grown in Human Plasma-Like Medium with dialyzed fetal bovine serum (HPLM+ds) (AID 1963879). Further: nearly all actives have a fitted effect of over 35% in size. Further: potency means the concentration at half of the fitted maximal effect. On viability: series mostly up to about 46 µM. To be noted: Potency: viability. Put shortly:
as §1

A short description of assay [4]: Quantitative highthroughput screen to assess conditional lethalithy of P12 Ichikawa cells grown in RPMI1640 with dialyzed fetal bovine serum (RPMI+ds) (AID 1963880). Further: nearly all actives have a fitted effect of over 35% in size. Further: potency means the concentration at half of the fitted maximal effect.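 On viability: 100% = DMSO wells and 0% = empty wells on each plate.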 To be noted: Potency: P12-Ichikawa viability. Put shortly: as §1
A short description of assay [5]: Quantitative highthroughput screen to assess conditional lethalithy of P12 Ichikawa cells grown in RPMI1640 with untreated serum (RPMI+s) (AID 1963881). Further: nearly all actives have a fitted effect of over 35% in size. Further: potency means the concentration at half of the fitted maximal effect.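 On viability: series mostly up to about 46 µM; 100% = DMSO wells and 0% = empty wells without cells.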 To be noted: Potency: viability. In a few lines:
as §1

Assay [6] can be described thus: Quantitative highthroughput screen to assess conditional lethalithy of SEM cells grown in Human Plasma-Like Medium with dialyzed fetal bovine serum (HPLM+ds) (AID 1963882). Further: nearly all actives have a fitted effect of over 35% in size. Further: potency means the concentration at half of the fitted maximal effect. On viability: series mostly up to about 46 µM. Put shortly:
as §1

The nature of assay [7]: Quantitative highthroughput screen to assess conditional lethalithy of SEM cells grown in RPMI1640 with unreated serum (RPMI+s) (AID 1963883). Further: nearly all actives have a fitted effect of over 35% in size. Further: potency means the concentration at half of the fitted maximal effect.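 On viability: 100% = DMSO wells and 0% = empty wells without cells.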 In a few lines:
as §1

Assay [8] can be described thus: Quantitative highthroughput screen to assess conditional lethalithy of SEM cells grown in RPMI1640 with dialyzed fetal bovine serum (RPMI+ds) (AID 1963884). Further: nearly all actives have a fitted effect of over 35% in size. Further: potency means the concentration at half of the fitted maximal effect.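 On viability: series mostly up to about 46 µM; 100% = DMSO control wells and 0% = empty wells without cells.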 Put shortly: as §1
Assay [9] can be described thus: Quantitative highthroughput screen to assess conditional lethalithy of NOMO1 cells grown in Human Plasma-Like Medium with dialyzed fetal bovine serum (HPLM+ds) (AID 1963878). Further: nearly all actives have a fitted effect of over 35% in size. Further: potency means the concentration at half of the fitted maximal effect.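 On viability: 100% = DMSO wells and 0% = empty wells on each plate.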 Put shortly:
as §1

The nature of assay [10]: Cellular viability qHTS for adrenocortical cancer (ACC) cell line SW-13 (AID 1963989).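 Further: cells grown in serum-free medium with ITS supplement; on the % scale 0 is the no-effect control and ±100 the full control effect; nearly all actives have a fitted effect of over 65% in size.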 To be noted: SW-13 ACC cells viability, CellTiter-Glo, 48 h; activity (max response): hits give low values. Put shortly:
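Luminescent ATP read-out (CellTiter-Glo, 20 min at room temperature) measured metabolically competent SW-13 cells after 48 h compound treatment. Final concentrations spanned up to 46 uM; bortezomib served as positive control.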

Assay [11] can be described thus: Cellular viability qHTS for adrenocortical cancer (ACC) cell line NCI-H295R (AID 1963990). Further: nearly all actives have a fitted effect of over 60% in size. Further: potency means the concentration at half of the fitted maximal effect. In a few lines: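 IC50 and maximal efficacy derive from four-parameter logistic modelling of titration curves, with reads scaled between DMSO-only wells (0%) and doxorubicin hydrochloride (100% inhibition). Compounds spanned up to 46 uM over 48 h.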

Here are results for 20 compounds from PubChem BioAssay (NCATS).

Records with an inconclusive call do not appear. Unmarked numbers belong to inactive results. The source made the active and inactive calls. The call rests on the fitted dose curve; in most records, active means well fitted curve in the direction sought with a large enough effect; inconclusive means small, poorly fitted or top-dose-only effect, or another doubt; inactive means no such curve, though single readings can be large; an effect the other way counts as inactive or inconclusive.

With `COC1=C(OC)C(=O)C(CC=C(C)CCC=C(C)CCC=C(C)CCC=C(C)CCC=C(C)CCC=C(C)CCC=C(C)CCC=C(C)CCC=C(C)CCC=C(C)C)=C(C)C1=O`, the Potency entry in assay [1], in [2], in [3], in assay [4], in [5] and in assay [6] was “inactive” throughout. For the same compound, the Potency entry in [7] and in [8] was “inactive” each time.
As to `CC[C@H](NC(=O)[C@H](C)NC)C(=O)N1C[C@@H](O)C[C@H]1Cc1c(-c2[nH]c3cc(F)ccc3c2C[C@H]2C[C@H](O)CN2C(=O)[C@H](CC)NC(=O)[C@H](C)NC)[nH]c2cc(F)ccc12`, the Potency is 0.935 µM (active) in assay [1]; 2.35 µM (active) in assay [2]; 2.96 µM (active) in assay [3]; 2.64 µM (active) in assay [4]; 3.32 µM (active) in [5]. Moreover, the Potency result in [6] is “inactive”.
For `NC(=O)c1cccc(-c2cccc(OC(=O)NC3CCCCC3)c2)c1`, the Potency result in assay [1], in assay [2], in assay [9] and in assay [11] was “inactive” throughout. In addition, in [10], the activity (max response) was -29.9%.
Consider `CCc1cncnc1N1CCN(Cc2nc3ccc(C(F)(F)F)cc3[nH]2)CC1`, for which the Potency entry in [1], in [2] and in [9] was “inactive” in each case. For the same compound, the Potency in [11] was 17.8 µM (active).
Take `O=C(C[C@@H]1CC=CCCC(=O)O[C@H](c2ccccc2)CNC1=O)NCc1ccc(Cl)cc1`: the Potency entry in assay [1], in assay [2], in assay [3], in assay [4], in assay [5] and in assay [6] was “inactive” throughout. The Potency entry in assay [7] and in [8] was “inactive” each time.
In the case of `CC1(C)[C@H]2CC[C@]3(C)[C@@H](C(=O)C=C4[C@@H]5C[C@@](C)(C(=O)O)CC[C@]5(C)CC[C@]43C)[C@@]2(C)CC[C@@H]1O`, the Potency entry in [1], in assay [2], in assay [3], in [4], in assay [5] and in assay [6] was “inactive” throughout. The Potency entry in [7] and in [8] was “inactive” throughout.
Consider `C[C@]12CCC3=C4CCC(=O)C=C4CC[C@@H]3[C@H]1CC[C@@]2(O)CC#N`, for which the Potency result in [1], in assay [2], in assay [3], in [4], in assay [5] and in assay [6] was “inactive” each time. Also, the Potency result in assay [7] was “inactive”.
Take `CCN1CCCC1CNC(=O)c1cc(S(N)(=O)=O)ccc1OC` (stereo not drawn): the Potency entry in [1], in [2], in [3], in assay [4] and in assay [5] was “inactive” in each case.
Turning to `CC1(C)OC2CC3C4CC(F)C5=CC(=O)C=CC5(C)C4C(O)CC3(C)[C@]2(C(=O)CO)O1` (stereo partly drawn), the Potency entry in [1], in assay [2] and in assay [9] was “inactive” in each case. The Potency in [6] was 2.35 µM (active).
Consider `C=CCNC1=C2C[C@@H](C)C[C@H](OC)[C@@H](O)[C@@H](C)C=C(C)[C@H](OC(N)=O)[C@@H](OC)C=CC=C(C)C(=O)NC(=CC1=O)C2=O`, for which the Potency was 5.26 µM (active) in assay [1]; 5.9 µM (active) in assay [2]; 5.9 µM (active) in [9]; 0.526 µM (active) in assay [6]; 0.332 µM (active) in assay [7]; 0.332 µM (active) in assay [8].
As to `CC1COC2(CCN(c3nc(=O)c4cc(C(F)(F)F)cc([N+](=O)[O-])c4s3)CC2)O1` (stereo not drawn), the Potency entry in assay [1], in assay [2], in assay [9] and in assay [11] was “inactive” in each case. In [10], the activity (max response) is -6.91%.
With `CC(=O)OCC(=O)[C@@]1(O)[C@H](C)C[C@H]2[C@@H]3C=C(C)C4=Cc5c(cnn5-c5ccccc5)C[C@]4(C)[C@@H]3[C@@H](O)C[C@@]21C`, the Potency entry in [1], in assay [2] and in assay [9] was “inactive” in each case. In addition, the Potency is 0.0148 µM (active) in assay [8] and 25.1 µM (active) in assay [11]. Moreover, the activity (max response) in assay [10] is 3.11%.
As to `CNC1[C@H](O)C(O[C@@H]2C(O)C(O[C@H]3O[C@H]([C@@H](C)NC)CC[C@H]3N)[C@@H](N)C[C@H]2N)OC[C@]1(C)O` (stereo partly drawn), the Potency entry in assay [1], in assay [2], in assay [3], in assay [4], in [5] and in assay [6] was “inactive” throughout. In addition, the Potency result in [7] and in assay [8] was “inactive” throughout.
Turning to `O=C(O)C=Cc1ccc(Cn2ccnc2)cc1`, the Potency result in assay [1], in [2], in assay [3], in assay [4], in assay [5] and in assay [6] was “inactive” in each case. The Potency result in [7] and in assay [8] was “inactive” throughout.
Take `O=C1C(CCC(O)c2ccc(F)cc2)C(c2ccc(O)cc2)N1c1ccc(F)cc1` (stereo not drawn): the Potency entry in assay [1], in [2], in [3], in assay [4], in [5] and in assay [6] was “inactive” in each case. In addition, the Potency result in [7] and in assay [8] was “inactive” each time.
For `CC(=Cc1ccccc1)C=C1SC(=S)N(CC(=O)O)C1=O`, the Potency result in [1], in [2], in [3], in assay [4], in [5] and in [6] was “inactive” in each case. In addition, in [8], the Potency entry is “inactive”. In addition, the Potency in assay [7] was 5.9 µM (active).
For `CCS(=O)(=O)N1CC(CC#N)(n2cc(-c3ncnc4[nH]ccc34)cn2)C1`, the Potency result in assay [1], in [2], in assay [3], in assay [4] and in [5] was “inactive” each time.
With `C1=CCOCc2cc(ccc2OCCN2CCCC2)Nc2nccc(n2)-c2cccc(c2)OCC1`, the Potency in assay [1] was 7.43 µM (active); in assay [2], 6.62 µM (active); in assay [3] it was 10.5 µM (active); in assay [4], 13.2 µM (active); in assay [5] it was 13.2 µM (active); in assay [6], 3.32 µM (active). In addition, the Potency in [7] and in [8] was 4.18 µM (active) throughout.
`CCOC(=O)O[C@]1(C(=O)OCCl)CC[C@@H]2[C@H]3CCC4=CC(=O)C=C[C@]4(C)[C@@H]3[C@@H](O)C[C@@]21C`: the Potency entry in assay [1], in [2], in assay [3], in [4], in assay [5] and in assay [6] was “inactive” each time. The Potency entry in assay [7] and in [8] was “inactive” in each case.
Take `CC(CCc1ccc(O)cc1)NCCc1ccc(O)c(O)c1` (stereo not drawn): the Potency entry in assay [1], in assay [2], in assay [9] and in assay [11] was “inactive” throughout. The Potency in assay [6], in assay [7] and in assay [8] was 20.9 µM (active) each time. Moreover, the activity (max response) in assay [10] was -9.68%.
